Compounds with a hit are over-represented: about 19% of the library has one in this group of screens.
HT1080NT lethal = kills 2HG-producing HT-1080-NT fibrosarcoma cells; HT-1080-NT fibrosarcoma viability, CellTiter-Glo ATP luminescence, 48 h; Potency, µM (highest dose often 46.1 µM), actives largely listed as cytotoxic; 1.6% of 360,000 active; AID 686970;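 note: NT is the 2HG producing partner of a matched IDH1 knockdown line; nearly all actives have a fitted effect of over 55% in size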
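HT-1080-NT fibrosarcoma cells (2HG-overproducing), 750 cells/well in RPMI with 5% FBS, dosed after 2 h and incubated 48 h at 37C. CellTiter-Glo luminescence normalized to DMSO and no-cell wells; concentration-response curves fitted and classed.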
TDP1 cell CPT = DT40-hTDP1 cell growth loss with CPT | chicken DT40 Tdp1-/-;hTDP1 cells + 20 nM CPT, ATP luminescence, 48 h | Potency, µM (titrated, usually from 46.2 µM), usual class: inhibitors | 12% of 420,000 active; note: nearly all actives have a fitted effect of over 55% in size
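Chicken DT40 Tdp1-/- cells complemented with human TDP1, 400 cells/well, exposed to compounds plus 20 nM camptothecin for at least 48 h at 37 C; viability read as ATP content by CellTiter-Glo luminescence.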
IL1B secr inh = inflammasome signaling inhibition, IL-1 beta readout; 4.7% of 360,000 active; activity change, % at 57.5 µM; THP-1 LPS/ATP IL-1B secretion, AlphaLISA, 16 h; stronger effect = lower value; in the data active = activity change below about -50%; inconclusive = mostly about -30% to -49%
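Secreted IL-1B measured by AlphaLISA bead assay after 16 h compound exposure of THP-1 cells; compounds (final up to 57.5 uM) added 1 h before LPS (250 ng/mL) and ATP (1.25 mM) stimulation; lower signal means less secretion.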
TDP1 cell noCPT = qHTS for Inhibitors of human tyrosyl-DNA phosphodiesterase 1 (TDP1): qHTS in cells in absence of CPT; DT40 Tdp1-/- hTDP1 cells, no CPT, ATP luminescence, 48 h; 15% of 420,000 active; Potency, µM (highest dose often 46.2 µM), most hits filed as inhibitors; AID 686978, 2013; note: nearly all actives have a fitted effect of over 55% in size
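Growth kinetics read by CellTiter-Glo luminescence after ≥48 hr at 37 °C. Cells: DT40 Tdp1-/- stably carrying human TDP1, 400 per well, compound exposure in the absence of CPT (DMSO vehicle).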
HT1080 IDH1KD tx = HT-1080 IDH1 knockdown cell toxicity (counter line); HT-1080 IDH1 knockdown viability, ATP luminescence, 48 h; Potency, µM (doses to about 46.1 µM), usual class: cytotoxic; 2% of 360,000 active
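After a 2 h attachment period, IDH1KD HT-1080 cells took pin-transferred compound for 48 h at 37 °C; ATP-based luminescence after 10 min room-temperature reagent incubation reported viability.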
Each line names hits and unclear results; the compound was inactive in the other large screens. Unless noted, calls come from the whole dose curve; as a rule, active = well fitted curve in the direction sought with a large enough effect; inconclusive = small, poorly fitted or top-dose-only effect, or another doubt; inactive = no such curve, though single readings can be large; an effect the other way counts as inactive or inconclusive.

CC(C)(C)NC(=O)C(c1ccc(F)cc1)N(Cc1cccs1)C(=O)c1ccc(CN2CCOCC2)o1 (stereo not given)	IL1B secr inh -53, TDP1 cell noCPT inconclusive
CC(C)CCN1CCN(CC(c2ccccc2)c2ccccc2)CC1CCO (stereo not given)	TDP1 cell CPT 23µM, TDP1 cell noCPT 21µM
COC(=O)c1ccc(C(C(=O)NC2CCCCC2)N(Cc2ccccc2)C(=O)Cc2cccs2)cc1 (stereo not given)	TDP1 cell CPT 3.26µM, TDP1 cell noCPT 4.11µM
COc1ccc(C2CC(=O)c3cc(-c4nc(-c5cccc(Cl)c5)cs4)c(=O)[nH]c3C2)cc1OC (stereo not given)	TDP1 cell CPT inconclusive, TDP1 cell noCPT 9.2µM (no result: HT1080NT lethal, IL1B secr inh, HT1080 IDH1KD tx)
Cc1cccc(NC(=O)c2cc(S(=O)(=O)NCCc3ccccc3)ccc2F)c1C	none (no result: HT1080NT lethal, IL1B secr inh, HT1080 IDH1KD tx)
COc1ccc(-c2nc3cc(C)c(Br)c(C)n3c2Cc2ccsc2)cc1OC	TDP1 cell CPT inconclusive, TDP1 cell noCPT inconclusive
CN(C(=O)c1ccccc1C(=O)OCC(=O)Nc1ccccc1)c1ccccc1	none
CCOC(=O)c1cnc(Nc2nc3ccccc3o2)nc1CSc1nnc(C)s1	TDP1 cell CPT 3.3µM, TDP1 cell noCPT 2.6µM
Clc1ccccc1-c1cc(NCc2cccnc2)ncn1	none (no result: HT1080NT lethal, IL1B secr inh, HT1080 IDH1KD tx)
CC(=O)Nc1nc(C)c(C(C)=O)s1	TDP1 cell CPT 15µM, TDP1 cell noCPT inconclusive
Cc1cccc(OCCC(=O)Nc2ccc(Cl)cc2F)c1	none
O=C(Nc1ccc2oc(-c3cccc(Cl)c3Cl)nc2c1)c1cccc(Br)c1	TDP1 cell CPT 13µM, TDP1 cell noCPT inconclusive (no result: HT1080NT lethal, IL1B secr inh, HT1080 IDH1KD tx)
O=C(O)CCC1OC(=O)C(O)=C1c1ccccc1 (stereo not given)	none
O=C(NCCN1CCN(c2ccccc2)CC1)Nc1cccc(Br)c1	HT1080NT lethal inconclusive, TDP1 cell CPT inconclusive, IL1B secr inh inconclusive, TDP1 cell noCPT 29µM
Cc1ccc(O)c(C2=Nc3ccccc3N=C(c3ccco3)C2)c1	HT1080NT lethal inconclusive, TDP1 cell CPT inconclusive, TDP1 cell noCPT 13µM, HT1080 IDH1KD tx inconclusive
CC(=O)C1=CCC(c2ccc(Cl)cc2)N(S(=O)(=O)c2ccccc2C)C1 (stereo not given)	HT1080NT lethal inconclusive, TDP1 cell CPT 29µM, TDP1 cell noCPT 23µM, HT1080 IDH1KD tx 16µM
CC(C)(C)c1ccc(C(=O)NC2(C(F)(F)F)C(=O)Nc3c2c(=O)[nH]c(=O)n3-c2ccccc2)cc1 (stereo not given)	none (no result: HT1080NT lethal, IL1B secr inh, HT1080 IDH1KD tx)
Cc1ccc2nc(-c3ccccc3)cc(C(=O)NCC3CCCO3)c2c1 (stereo not given)	TDP1 cell noCPT inconclusive (no result: IL1B secr inh)
COC(=O)c1ccc(COC(=O)c2ccc(C)c(S(=O)(=O)N3CCCCC3)c2)cc1	TDP1 cell CPT 29µM, TDP1 cell noCPT inconclusive
COCOCCn1cc(CN2CCS(=O)(=O)N(Cc3ccc(-c4ccc(Cl)nc4)cc3)C(C(C)C)C2=O)nn1 (stereo not given)	TDP1 cell CPT 7.31µM
CC[C@]12CCCN3CCc4c(n(c5ccccc45)C(=O)C1)C32 (stereo not given in full)	TDP1 cell CPT inconclusive, TDP1 cell noCPT inconclusive, HT1080 IDH1KD tx inconclusive
COc1ccc(NC(=O)CSC2=Nc3ccccc3C3=NC(Cc4ccccc4)C(=O)N23)cc1Cl (stereo not given)	TDP1 cell CPT 21µM, TDP1 cell noCPT inconclusive (no result: HT1080NT lethal, IL1B secr inh, HT1080 IDH1KD tx)
COc1ccc(OC)c(C=NNC(=O)c2ccccc2NS(=O)(=O)c2cccs2)c1	none
COc1cc(CNn2nnnc2N)cc(Br)c1OCc1c(Cl)cccc1Cl	TDP1 cell CPT 18.4µM, TDP1 cell noCPT 20.6µM, HT1080 IDH1KD tx inconclusive
COc1ccc(OC)c(NC(=O)Cn2c(C)nc3ccccc3c2=O)c1	none
Cc1cccc(N2CCN(C(=O)C3CCCN(S(=O)(=O)c4ccc(Br)s4)C3)CC2)c1C (stereo not given)	TDP1 cell CPT 9.2µM, TDP1 cell noCPT 8.2µM (no result: HT1080NT lethal, IL1B secr inh, HT1080 IDH1KD tx)
Cc1ccc(NC(=O)Cn2nc(C)c3nn(-c4ccc(Cl)cc4)c(C)c3c2=O)cc1C	TDP1 cell CPT inconclusive, TDP1 cell noCPT 15µM (no result: HT1080NT lethal, IL1B secr inh, HT1080 IDH1KD tx)
COCCCN=C(c1ccco1)n1c(=S)nc(-c2ccco2)n(CCCOC)c1=S	HT1080NT lethal 5.62µM, TDP1 cell CPT 25.9µM, TDP1 cell noCPT inconclusive, HT1080 IDH1KD tx 7.94µM
Cc1cccc(OCC(=O)NNC(=O)CCCCC(=O)NNC(=O)COc2cccc(C)c2)c1	none
CC(C)C(=O)N1CCN(c2ccc(NC(=O)c3ccc4c(c3)OCCO4)cc2Cl)CC1	HT1080NT lethal inconclusive, TDP1 cell CPT inconclusive, IL1B secr inh -97, TDP1 cell noCPT 23µM, HT1080 IDH1KD tx inconclusive
CC1=NOC(=O)/C1=C\c1ccc(-c2cccc(Cl)c2)o1	HT1080NT lethal inconclusive, TDP1 cell CPT 5.8µM, IL1B secr inh -100, TDP1 cell noCPT 5.2µM, HT1080 IDH1KD tx 18µM
COc1ccc(/C=C/C(=O)c2ccc(NC(=O)c3cccs3)cc2)cc1OC	HT1080NT lethal inconclusive, TDP1 cell CPT 18.4µM, IL1B secr inh -65.8, TDP1 cell noCPT 23.1µM
COc1ccccc1C1CC(c2ccco2)=NN1S(C)(=O)=O (stereo not given)	TDP1 cell CPT 21µM, TDP1 cell noCPT inconclusive
CCOCCc1nnc(NC(=O)CCS(=O)(=O)c2ccccc2)s1	TDP1 cell CPT 20.6µM, TDP1 cell noCPT 9.2µM, HT1080 IDH1KD tx inconclusive
Cn1c(CCNC(=O)c2ccco2)nc2cc(NC(=O)c3ccco3)ccc21	TDP1 cell CPT inconclusive
CCN(CC)S(=O)(=O)c1ccc(N2CCOCC2)c(NC(=O)COc2ccc(Cl)cc2)c1	TDP1 cell CPT inconclusive, TDP1 cell noCPT inconclusive
Cc1ccc(-c2nc(S(=O)(=O)c3ccc(C)cc3)c(N(C)C)o2)cc1	TDP1 cell CPT inconclusive, TDP1 cell noCPT 23µM
CN(C)c1ccc(-c2nc3ccccn3c2Nc2ccc3c(c2)OCCO3)cc1	TDP1 cell CPT 20.6µM, TDP1 cell noCPT inconclusive (no result: HT1080NT lethal, IL1B secr inh, HT1080 IDH1KD tx)
CC1CN(C(=S)SCC(=O)c2ccc(Cl)cc2)CC(C)O1 (stereo not given)	TDP1 cell CPT 4.1µM, TDP1 cell noCPT 2.6µM
CSc1ccc(C(=O)C2CCCN(Cc3cccn3-c3cccnc3)C2)cc1 (stereo not given)	HT1080NT lethal inconclusive, TDP1 cell CPT 4.6µM, IL1B secr inh -96, TDP1 cell noCPT 5.2µM
COc1ccc(CCNCC(O)Cn2c3ccccc3c3ccccc32)cc1OC (stereo not given)	TDP1 cell CPT 13µM, IL1B secr inh -55, TDP1 cell noCPT 12µM, HT1080 IDH1KD tx 23µM
CC(=O)Nc1ccc(/C(C)=N/NC(=O)c2ccncc2)cc1	none
CC[C@@]1(C(=O)OC)N[C@H](CN(C)S(=O)(=O)c2ccc(C(F)(F)F)cc2)[C@@H]2C(=O)N(C)C(=O)[C@@H]21	none
CCC(C(=O)Nc1ccc(C(C)=O)cc1)n1cnc2nc3c(cc2c1=O)CCCC3 (stereo not given)	TDP1 cell noCPT inconclusive (no result: HT1080NT lethal, IL1B secr inh, HT1080 IDH1KD tx)
CCCCn1c(N)c(N(CC(C)C)C(=O)CSc2nnc(C)n2-c2ccccc2)c(=O)[nH]c1=O	none

Compound activity deposited in PubChem BioAssay by National Center for Advancing Translational Sciences (NCATS).
